Mdm2 MdmX PPI – inhibitors of human Mdm2/MdmX interaction; SaOS-2 split-luciferase Mdm2/MdmX complementation, luminescence; inhibition, % at 8 µM; hit rate 3% among 330,000;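 active = inhibition of at least 50% at 8 µM in the primary screen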
Target sequence (O15151 whole entry, looked up): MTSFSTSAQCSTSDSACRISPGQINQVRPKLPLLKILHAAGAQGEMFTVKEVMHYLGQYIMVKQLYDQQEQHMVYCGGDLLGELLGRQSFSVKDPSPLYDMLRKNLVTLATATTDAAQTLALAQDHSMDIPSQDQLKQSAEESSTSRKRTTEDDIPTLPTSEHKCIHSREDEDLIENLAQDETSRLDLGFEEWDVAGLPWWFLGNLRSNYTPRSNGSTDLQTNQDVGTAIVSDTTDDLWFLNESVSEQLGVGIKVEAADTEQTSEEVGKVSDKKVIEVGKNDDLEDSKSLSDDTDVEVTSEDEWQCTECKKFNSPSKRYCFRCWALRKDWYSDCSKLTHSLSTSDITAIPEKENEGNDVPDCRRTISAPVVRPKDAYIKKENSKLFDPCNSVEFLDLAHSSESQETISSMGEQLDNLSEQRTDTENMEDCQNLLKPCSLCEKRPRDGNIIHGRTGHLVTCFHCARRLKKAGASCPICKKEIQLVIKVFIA
Target sequence (Q00987 whole entry, looked up): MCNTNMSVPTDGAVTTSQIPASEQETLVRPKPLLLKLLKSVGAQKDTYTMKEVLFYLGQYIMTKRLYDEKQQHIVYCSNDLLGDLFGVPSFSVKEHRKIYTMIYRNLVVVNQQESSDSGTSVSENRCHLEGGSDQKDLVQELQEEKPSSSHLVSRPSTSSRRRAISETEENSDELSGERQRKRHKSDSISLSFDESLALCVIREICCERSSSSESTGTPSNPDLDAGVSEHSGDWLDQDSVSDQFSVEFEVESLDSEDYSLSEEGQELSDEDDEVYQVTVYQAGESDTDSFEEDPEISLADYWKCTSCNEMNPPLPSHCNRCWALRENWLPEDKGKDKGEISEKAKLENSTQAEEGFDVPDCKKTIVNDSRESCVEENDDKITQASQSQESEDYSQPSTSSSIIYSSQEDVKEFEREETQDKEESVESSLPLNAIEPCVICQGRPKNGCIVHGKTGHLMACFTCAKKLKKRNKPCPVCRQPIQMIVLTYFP
CSC inhib – blocks cancer stem cells; inhibition, % at 7.5 µM; cancer stem cell-like cells viability, luminescence; hit rate 1.1% among 300,000; in the data active = inhibition above about 75%; inconclusive = no clear call, values can overlap the other calls; tested in HMLE shEcad cells
Beta apoptosis – blocks beta cell apoptosis. INS-1E cytokine-induced death, ATP luminescence, 48 h; percent of positive-control rescue, neutral wells zero. protection from apoptosis, % (test concentration not listed). hit rate 0.8% among 300,000. AID 435005;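 active = Every replicate reaches about 75%, or at least half do and their mean reaches it too, limit read from the data; inconclusive = At least half of replicates reach the limit but their mean does not; inactive = Under half of replicates reach the limit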;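 note: 0% = cytokine-treated negative control wells and 100% = positive control rescue; higher means more ATP so stronger rescue from cytokine killing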
NR3A LBD binder – modulators (binders) of human NR3A ligand-binding domain; Tm shift relative to glycine control, % at 25 µM; hit rate 2.5% among 340,000; NR3A LBD differential scanning fluorimetry, Tm shift; 0% = protein alone, 100% = glycine-bound protein;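 active = melting temperature shift of at least 10% of the positive control shift, at one fixed dose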
SKKanGAS inh – blocks kanamycin growth of S. pyogenes SKKanGAS strain. hit rate 1.3% among 300,000. inhibition, % at 7.5 µM. AID 1662. BacTiter-Glo, 6 h;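 active = mean replicate score, as percent of positive control median, at least 50; inconclusive = mean below 50 but one replicate at or above 50; inactive = mean and every replicate below 50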;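 note: strain carries kanamycin resistance gene driven by streptokinase promoter and grows in 40 µg/ml kanamycin; loss of luminescence reflects streptokinase promoter inhibition or plain growth inhibition; 0% = median of DMSO wells and 100% = positive control at its reference dose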
MPTP block – inhibitors of mitochondrial permeability transition pore; isolated mouse mitochondria, Ca2+ swelling absorbance, 30 min; inhibition, % at 10 µM; hit rate 1.4% among 360,000; AID 602449;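 active = inhibition of 50% or more, scaled per plate between neutral and stimulator controls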;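 note: 0% = DMSO wells given calcium and 100% = 1 mM EGTA wells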
Mdm2-MdmX conf – confirmation of human Mdm2/MdmX interaction inhibitors; Mdm2-MdmX binding, luminescent assay; inhibition, % at 8 µM; shares compounds with Mdm2 MdmX PPI; hit rate 55% among 10,000; in the data active = inhibition above about 40%
FLuc counter – counter-screen for Mdm2/MdmX inhibitors: full-length luciferase. shares compounds with Mdm2 MdmX PPI. SaOS-2 full-length luciferase counterscreen, luminescence. inhibition, % at 8 µM. hit rate 77% among 6,200. AID 504607;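 active = mean inhibition at 8 µM reaching about 37%, which flags the compound as non-specific, limit read from the data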;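 note: p53-null SaOS-2 cells with luciferase driven by a doxycycline-inducible promoter; compound on cells about two nights before reading with doxycycline added after day one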
* marks the source's active call; other numbers are inactive results; u = inconclusive; x = not tested or not shown. A selection: hits, their analogues and other compounds. The true share with any hit is near 6.9%.

SMILES | Mdm2 MdmX PPI | CSC inhib | Beta apoptosis | NR3A LBD binder | SKKanGAS inh | MPTP block | Mdm2-MdmX conf | FLuc counter
CC(C)C[C@H]1CN=C(Nc2ccccc2)N1CCc1cccc(F)c1 | 58* | 26 | -5 | -1 | x | 1 | -19 | x
O=S(=O)(Nc1ccc(F)cc1Cl)c1ccc(-c2cnc(C3CC3)o2)cc1 | 56* | x | x | 0 | 9 | 10 | 61* | 66*
CC(=O)c1cccc(NC(=O)CCc2nnc3ccc(N4CCOCC4)nn23)c1 | 9 | x | 1 | 0 | -4 | 2 | x | x
COC(=O)[C@@]1(Cc2ccc(F)cc2)[C@H]2c3cc(C(=O)N4CCCC4)n(CCCNc4ncc(C(F)(F)F)cc4Cl)c3C[C@H]2CN1C(=O)c1ccccc1 | 62* | 26 | 15 | -1 | 27 | 0 | -1 | x
CCOC(=O)c1[nH]c(C)c(C(=O)c2cc(F)ccc2F)c1C | 59* | 60 | 16 | 0 | 0 | 0 | 56* | 76*
Cc1nn(-c2ccc(Cl)cc2)c(=O)c2ccccc12 | -37 | 14 | -1 | 0 | 4 | 0 | x | x
N#Cc1nccnc1S(=O)(=O)c1cccs1 | 74* | 14 | 20 | -1 | 38 | x | 47* | 0
O=C1/C(=C\c2c(NCCOCCO)nc3ccccn3c2=O)SC(=S)N1Cc1ccco1 | 54* | x | x | 4 | 9 | 6 | 28 | x
O=C(NNC(=O)c1cc(Br)ccc1O)c1csc(N2CCOCC2)n1 | 64* | x | 10 | -9 | x | 1 | 44* | 59*
CCOC(=O)C1(C)CCCN(C(=O)c2ccc(C#N)cc2)C1 (centres undefined) | x | x | x | x | x | 0 | x | x
Cc1cccc(OCCNC(=O)c2ccc(Oc3ccc(C(F)(F)F)cc3[N+](=O)[O-])cc2)c1 | 50* | 20 | x | -7 | 8 | 43 | 26 | x
O=C(Nc1cc(C(F)(F)F)ccc1Cl)C(Sc1nnc(-c2cccs2)o1)c1ccccc1 (centres undefined) | -25 | -8 | 4 | 3 | 10 | 11 | x | x
CCN(CC)c1ccc(/C=N/NC(=O)c2ccc3c(c2)OCCO3)cc1 | 16 | x | x | -2 | -4 | 0 | x | x
CCN(c1ccc(OC)cc1)S(=O)(=O)c1nnc(NC(=O)c2ccco2)s1 | 12 | 8 | 0 | -6 | 23 | 7 | x | x
O=C(N/N=C/C=C/c1ccc2c(c1)OCO2)c1ccc([N+](=O)[O-])cc1 | 41 | 17 | -5 | -2 | -1 | -1 | x | x
CCC(=O)N1c2ccc(S(=O)(=O)N3CCN(c4ccccc4Cl)CC3)cc2CC1C (centres undefined) | 22 | 0 | -9 | 1 | 8 | 0 | x | x
COC(=O)c1cc(-c2ccc(OC)c(OC)c2)c2c(=O)[nH]c(=O)n(C)c2n1 | 50* | 0 | -6 | -3 | 37 | 1 | 22 | x
Cc1ccc(-c2csc3ncnc(NCCN4CCOCC4)c23)cc1 | 54* | 0 | -3 | -2 | -3 | -1 | 32 | x
COc1ccc(CN2C(=O)CSCC2=O)cc1OC | -13 | -1 | -7 | 2 | -4 | 5 | x | x
COc1ccc(CN2CCN(C3CCC3)CC2CCO)cc1C (centres undefined) | 11 | 0 | -4 | 0 | -6 | 1 | x | x
Cc1ccc(NC(=O)CSc2ccc(-c3ccccn3)nn2)cc1F | 53* | -4 | 6 | -5 | 3 | 1 | 46* | 47*
Cc1ccc(S(=O)(=O)N2CCN(C(=O)CCn3cncn3)CC2)cc1C | -13 | x | -4 | -2 | 4 | 0 | x | x
CCOc1cc2c3c(c1)C(C)=CC(C)(C)N3C(=O)C2=O | 68* | 17 | 18 | -1 | 7 | 0 | 39 | 85*
COc1cc(/C=C/C(=O)c2ccc3c(c2)OCO3)cc(OC)c1OC | 91* | x | -53 | -2 | x | 0 | 60* | 38*
CCN(CC(=O)Nc1ccc(NC(C)=O)cc1)C(=O)/C=C/c1cn(-c2ccccc2)nc1-c1cccs1 | 48 | 7 | 8 | 9 | 8 | -2 | x | x
SMILES | Mdm2 MdmX PPI | CSC inhib | Beta apoptosis | NR3A LBD binder | SKKanGAS inh | MPTP block | Mdm2-MdmX conf | FLuc counter
C#CCCOC(=O)Nc1ccccc1 | -19 | 1 | -7 | 0 | 10 | 0 | x | x
CCC(C(=O)NCc1ccc(F)cc1)N(Cc1ccco1)C(=O)c1snc(C(N)=O)c1N (centres undefined) | -7 | -2 | 0 | -10 | 5 | 2 | x | x
Cc1cc(C)n(-c2nc(SCCN(C)C)c3c4c(sc3n2)COC(C)(C)C4)n1 | 54* | 8 | 23 | 0 | 16 | 2 | 58* | 53*
S=C(NCc1ccc2[nH]c3c(c2c1)CCCC3)Nc1ccccc1Cl | 64* | x | 9 | 11* | 2 | 3 | 29 | x
Cn1c(Sc2ccc(Br)cc2)c(C=O)c2ccccc21 | 84* | -13 | 8 | 0 | 18 | 1 | 72* | 53*
O=C(N/N=C/c1ccc(O)c(O)c1)NC12CC3CC(CC(C3)C1)C2 | 31 | 29 | 14 | 1 | -3 | 3 | x | x
O=C(Nc1ccc([N+](=O)[O-])cc1)c1ccccc1 | -63 | 10 | -6 | -10 | -1 | 3 | x | x
COc1nnc(-c2ccc(N3CCCCC3)c(NC(=O)C3CCCCC3)c2)c2ccccc12 | 90* | 33 | 79* | -1 | 15 | 7 | 29 | x
COc1cc(NC(=O)CSc2nc3[nH]ncc3c(=O)n2-c2ccc(Cl)cc2)cc(OC)c1 | 59* | 15 | x | 13* | 17 | 1 | 25 | x
CSc1nsc(SCC(=O)Nc2ccccc2)n1 | -12 | -5 | -8 | -8 | -6 | 0 | x | x
COc1ccc(Br)cc1[C@H]1[C@H]2C=CC[C@@H](C)[C@@H]2C(=O)N1Cc1ccccc1 | 58* | x | x | -1 | 42 | -1 | 37 | x
COc1ccc(CNC(=O)C2CCC(CNS(=O)(=O)c3ccccc3)CC2)cc1 (centres undefined) | 20 | -10 | -6 | 0 | -8 | 0 | x | x
CCc1cc2c(=O)[nH]c(-c3ccccn3)nc2s1 | 72* | x | 66 | -3 | 55* | -2 | 26 | 46*
Nc1cccc2nc3ccccc3cc12 | 58* | x | x | 0 | 4 | -3 | 78* | 32
CC(NC(=O)OCc1ccccc1)C(=O)NCC1CCCO1 (centres undefined) | 10 | -5 | 4 | -1 | -7 | 1 | x | x
